Results published in PubChem BioAssay AID686978 (National Center for Advancing Translational Sciences (NCATS), 2013).
The whole screen tested about 420,000 compounds, of which about 64,000 (15%) were called active. Inconclusive results (about 27%) are left out. Calls follow the shape of the dose curve; as a rule, active = well fitted inhibition curve with a large enough effect; inconclusive = small, poorly fitted or top-dose-only effect; inactive = flat fitted curve, though single readings scatter. Not all results are given here. Entries that show only a call come without a potency.

Assay: qHTS for Inhibitors of human tyrosyl-DNA phosphodiesterase 1 (TDP1): qHTS in cells in absence of CPT; also: nearly all actives have a fitted effect of over 55% in size
Conditions: DT40 Tdp1-/- hTDP1 cells, no CPT, ATP luminescence, 48 h; activity change, negative = growth inhibition: at 46.2 µM (top of the series)
Procedure, shortened: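 No-CPT arm: Tdp1-/-;hTDP1 DT40 cells (400/well) plus compounds, incubated ≥48 hr at 37 °C. Readout CellTiter-Glo luminescence.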
Potency is read from the fitted curve at half-maximal effect.

Row | Structure (SMILES) | Potency
1 | COC(=O)c1ccc(CNC(=O)Cn2cc(C)c(=O)[nH]c2=O)cc1 | inactive
2 | Cc1cccc2c1N(CCOc1ccccc1)C(=O)C2=O | 1.3 µM (active)
3 | Cc1ccc(CN2CCCOCCS2(=O)=O)cc1 | inactive
4 | CCOC(=O)c1c(N)sc(C(C)=O)c1C | inactive
5 | COc1cnc(-c2ccccn2)nc1Oc1ccc(C(C)(C)C)cc1 | 4.61 µM (active)
6 | C=CCn1c(COc2ccc(F)cc2)nnc1SCC(=O)Nc1cccc(S(N)(=O)=O)c1 | inactive
7 | CCCc1nn2c(=O)cc(COC(=O)c3ccc(NC(=O)C(C)Oc4ccccc4)cc3)nc2s1 (centres undefined) | inactive
8 | O=C(CN1CCN(c2ccccn2)CC1)NCc1cccs1 | inactive
9 | CN(C(=O)c1cccc(OC2CCN(S(=O)(=O)N(C)C)CC2)c1)C1CCOC1 (centres undefined) | inactive
10 | COc1ccc(CN2CC[C@H]3C=CC[C@@H](C(=O)N4CCOCC4)[C@H]3C2=O)cc1OC | inactive
11 | C=C1C([C@@]2(C)C(OC(C)=O)CC(=O)O[C@@](C)(COC(C)=O)C2CC(=O)OC)C(OC=O)C(OC(=O)C(O)C(C)CC)[C@]2(C)C(c3ccoc3)CC(=O)C12O (some centres undefined) | 4.61 µM (active)
12 | Cc1ccc(Nc2nc(CSc3nnc(-c4ccncc4)n3-c3ccccc3C)cs2)cc1 | 11.6 µM (active)
13 | COc1ccc(Nc2ncnc3ccc(Br)cc23)c(OC)c1 | inactive
14 | CC(=O)N(CN1C(=O)C2C3C=CC(C3)C2C1=O)c1cccc(Cl)c1 (centres undefined) | inactive
15 | COc1ccccc1N1CCN(C(CNC(=O)C(=O)NCc2ccc(C)cc2)c2cccnc2)CC1 (centres undefined) | 2.06 µM (active)
16 | COc1ccccc1N1CCN(c2ncnc3onc(-c4ccc(F)cc4)c23)CC1 | 18.4 µM (active)
17 | COc1cc(C(=S)N2CCOCC2)ccc1O | inactive
18 | C=CCOC(=O)C1=C(C)OC(N)=C(C#N)C1c1ccc(F)cc1 (centres undefined) | 29.1 µM (active)
19 | CN(C)c1ccc(/C=C/c2sc3ccccc3[n+]2C)cc1 | 0.141 µM (active)
20 | Cc1nc2ccc(C(=O)N/N=C/c3ccc(O)cc3)cc2[nH]1 | inactive
21 | O=C(CCN1CCCCC1)N=Nc1c(O)[nH]c2ccccc12 | 23.1 µM (active)
22 | Cc1c(C(=O)NNC(=O)c2ccncc2)oc2ccccc12 | inactive
23 | CCOc1ccc(-c2nonc2NC(=O)c2oc3ccc(C)cc3c2C)cc1OCC | inactive
24 | CCOc1cc(/C=C(/C#N)c2ccc(Cl)cc2)cc(Cl)c1OCC(=O)O | inactive
25 | Cc1nnsc1C(=O)N/N=C/c1ccccc1Cl | inactive
26 | COC(=O)CC1=NN(c2nc(C)cc(C)n2)C(=O)C1 | inactive

Row | Structure (SMILES) | Potency
27 | O=S(=O)(NC1CCCCC1)c1ccc(F)c2ccccc12 | inactive
28 | Cc1nc(SCC(=O)c2ccccc2)c([N+](=O)[O-])[nH]1 | inactive
29 | Nn1cnnc1N/N=C/c1cc([N+](=O)[O-])c(Cl)cc1Cl | inactive
30 | CCn1nc(C(=O)OCC(=O)N2c3ccccc3CC2C)c2ccccc2c1=O (centres undefined) | inactive
31 | Cc1cc(O)c(NC(=O)c2ccc(C)c([N+](=O)[O-])c2)cc1C | inactive
32 | N#Cc1ccc(CN2CCN(CC(=O)Nc3ccccc3C(=O)NC3CC3)CC2)cc1 | inactive
33 | COC(=O)c1ccc(NC(=O)C23CC4CC(C2)CC(n2cnc(Cl)n2)(C4)C3)cc1 | 16.4 µM (active)
34 | CCN(CC(=O)Nc1c(F)cccc1F)C(=O)Cc1cccs1 | inactive
35 | Cn1c2c(c(=O)n(C)c1=O)C1c3ccccc3OCC1C(C)(C)O2 (centres undefined) | inactive
36 | O=C(OCCN1C(=O)c2ccccc2C1=O)Oc1ccccc1 | inactive
37 | COc1ccc(/C=N/NC(=O)c2cc(-c3cccc(C)c3)nc3ccccc23)cc1O | 2.31 µM (active)
38 | Cc1cc(/C=N/n2cnnc2)c(C)n1-c1cccc(C(=O)O)c1 | inactive
39 | CCN(CC)S(=O)(=O)c1ccc(N2CCOCC2)c(NC(=O)c2ccc(=O)n(C)n2)c1 | inactive
40 | CN1CCN(C(=O)c2ccccc2NC(=O)COc2ccccc2Cl)CC1 | inactive
41 | O=C(CN(C(=O)c1csnn1)c1cccc(Cl)c1)NC1CCCC1 | inactive
42 | Cc1cc(C(=O)NC2CC(C)(C)Cc3c2cnn3-c2ccccc2)n[nH]1 (centres undefined) | inactive
43 | COc1ccc(-c2nc3c(s2)CCc2onc(-c4ccc(OC)cc4)c2-3)cc1 | 16.4 µM (active)
44 | C/C(Cn1nnc2ccccc21)=N\OC(=O)c1cc(F)c(F)cc1Cl | inactive
45 | CC(C)CNC(=O)/C=C/C(=O)O | inactive
46 | CC1CC(C)CN(S(=O)(=O)c2cccc(C(=O)N3C(=O)c4cccc(N)c4C3=O)c2)C1 (centres undefined) | inactive
47 | O=S(=O)(Nc1n[nH]c(C(F)(F)F)n1)c1ccccc1 | inactive
48 | CCN(CC(=O)NCc1cccs1)S(=O)(=O)c1ccc(NC(C)=O)cc1 | inactive
49 | CCC(C(=O)Nc1cccc(-c2nc3cccnc3s2)c1C)c1ccccc1 (centres undefined) | 20.6 µM (active)
50 | COc1ccc(CC(=O)N/N=C(\C)c2ccccn2)cc1 | 7.31 µM (active)
51 | Cc1cc(NC(=O)COc2ccc([N+](=O)[O-])cc2)no1 | inactive
52 | N#Cc1c(-c2ccc(Cl)cc2)c2c([nH]c1=S)CCCC2 | inactive

Row | Structure (SMILES) | Potency
53 | CCOC(=O)N1CCN(C(=O)CSc2ccc(Cl)cc2)CC1 | inactive
54 | CCn1cc(C(=O)OCC(=O)Nc2cccc(C)c2)c(=O)c2ccc(C)nc21 | inactive
55 | CC(=O)c1c(C)[nH]c(C(=O)OCC(=O)Nc2c(C)n(C)n(-c3ccccc3)c2=O)c1C | inactive
56 | CCc1ccc(-c2nn(-c3ccccc3)cc2CSC(=N)N)cc1 | 23.1 µM (active)
57 | CN(c1ccc(O)cc1)c1nc(-c2cccnc2)cs1 | inactive
58 | O=C(COC(=O)CSc1nnc(-c2ccc(Cl)cc2)o1)Nc1cc(Cl)cc(Cl)c1 | inactive
59 | Cc1ccc(S(=O)(=O)N2CCCCC2)cc1NC(=O)[C@@H]1CCCN1C(=O)c1cccs1 | inactive
60 | CC(C)NC(=O)c1nn(-c2ccccc2F)nc1CO | inactive
61 | Cc1ccc(C2(C)NC(=O)N(CC(=O)N3CC(=O)Nc4ccccc43)C2=O)cc1 (centres undefined) | inactive
62 | CN(C)CCCNC(=O)c1cc(C(=O)Cc2ccc(Cl)cc2)c[nH]1 | inactive
63 | Cc1ccc(OCC(=O)N2CCN(S(=O)(=O)c3ccc(Cl)s3)CC2)cc1C | inactive
64 | COc1cccc(NC(=O)N(Cc2cn(C)c3ccccc23)C2CCCCCC2)c1 | 5.8 µM (active)
65 | NC1=NC(=O)C2(COC(c3ccccc3Cl)OC2)S1 (centres undefined) | inactive
66 | Oc1ccc(/C=N/Nc2ccc(C(F)(F)F)cn2)cc1O | 2.59 µM (active)
67 | O=C(CCc1nc(CN2CCN(S(=O)(=O)c3ccc(Cl)cc3)CC2)no1)N1CCCCC1 | inactive
68 | CCOc1ccc(C2C(C#N)=C(N)N(N(C)C)C3=C2C(=O)CCC3)cc1 (centres undefined) | inactive
69 | Cc1ccc(-c2nnc(CN3CCN(C)CC3)o2)cc1 | inactive
70 | Cc1nn(Cc2ccccc2)c2c1C(c1ccccc1)C(C#N)=C(N)O2 (centres undefined) | 25.9 µM (active)
71 | O=C(Nc1nonc1-c1ccc(Cl)cc1)c1ccco1 | inactive
72 | COc1ccc(/C=C2\CCc3ccccc3C2=O)c(OC)c1OC | 20.6 µM (active)
73 | Cc1ccc(NC(=O)C(c2ccccc2)N2CCN(C(=O)c3ccco3)CC2)cc1 (centres undefined) | inactive
74 | Cc1cccc(OCCCC(=O)Nc2ccc(S(=O)(=O)N3CCCC3)cc2)c1 | 18.4 µM (active)
75 | COc1ccccc1CNS(=O)(=O)c1c(C)[nH]c(C)c1C(=O)N1CCCCC1 | inactive
76 | CC1CCc2sc(C(=O)N/N=C/C3CCCCC3)cc2C1 (centres undefined) | inactive
77 | CSc1ncccc1C(=O)OCC(=O)N1CCOCC1 | inactive
78 | Cc1nccn1CCC1CCCCN1C(=O)CCc1nnc(-c2ccsc2)o1 (centres undefined) | inactive

Row | Structure (SMILES) | Potency
79 | CCN(CC)c1ccc(C(=O)N/N=C/c2ccc(N3CCOCC3)cc2)cc1 | inactive
80 | COc1cccc2cc(-c3nc(Cl)c4c5c(sc4n3)CC(C)CC5)c(=O)oc12 (centres undefined) | inactive
81 | C[C@H](NC(=O)CC[C@H]1O[C@@H](n2ccc(=O)[nH]c2=O)[C@H](O)[C@@H]1O)c1cccc2ccccc12 | inactive
82 | CCOc1ccc(Br)cc1S(=O)(=O)Nc1ccc(S(=O)(=O)Nc2cc(C)on2)cc1 | inactive
83 | Cc1ccc(SCC2=NNC(=O)C2)cc1 | inactive
84 | Cc1cc2nc3c(=O)n(Cc4ccccc4)c(=O)[nH]c3nc2cc1N | inactive
85 | COc1ccc(CN2CCNC(=O)C2CC(=O)N(C)Cc2ccccn2)cc1OC (centres undefined) | inactive
86 | COCCn1c(=O)[nH]c2cc(C(=O)NCc3cccnc3)ccc2c1=O | inactive
87 | CCOc1ccc(CCNC(=O)COC(=O)C2CCN(c3ccc(C(F)(F)F)cn3)CC2)cc1OCC | inactive
88 | Cc1cc(NC(=O)CC(C)C)cc(-c2nc3ncccc3o2)c1O | inactive
89 | COc1ccc(C=C2CCC3C(CCCC34OCCO4)C2=O)cc1 (centres undefined) | 23.1 µM (active)
90 | O=C(NCCc1ccccc1)c1ccc(OCCOc2ccccc2)cc1 | inactive
91 | COc1cccc(-n2c(SCC(=O)NC3CCS(=O)(=O)C3)nc3ccccc3c2=O)c1 (centres undefined) | inactive
92 | COc1ccccc1C(=O)NC(=O)COC(=O)C1CC1 | inactive
93 | COc1ccc(CCNC(=O)c2ccc(NC(=O)CC3SC(N4CCCCC4)=NC3=O)cc2)cc1OC (centres undefined) | inactive
94 | C[C@H](CO)N1C[C@H](C)[C@@H](CN(C)S(=O)(=O)c2ccc(F)cc2)Oc2ccc(NC(=O)CCC(F)(F)F)cc2C1=O | inactive
95 | CC(C)Oc1ccc(CN2CCC2(C)C(=O)NCc2ccc(C(F)(F)F)cc2)cc1 (centres undefined) | 14.6 µM (active)
96 | COc1ccc(C(=O)CCC(=O)Nc2ccc(Cl)cc2)cc1 | inactive
97 | CCOC(=O)c1[nH]c2ccc(OC)cc2c1NC(=O)N1CCOCC1 | inactive
98 | CC(C(=O)NCCc1ccc(S(N)(=O)=O)cc1)N1C(=O)CC(C)(C)Sc2ccccc21 (centres undefined) | inactive
99 | COc1cc(OC)nc(N/N=C(\c2ccccc2)c2ccncc2)n1 | inactive
100 | Cc1ccccc1N1CC(c2nc3ccccc3[nH]2)CC1=O (centres undefined) | inactive
101 | O=C(c1ccccc1)c1ccc(OCC(O)CN2CCCC2)cc1 (centres undefined) | inactive
102 | CN(C)S(=O)(=O)c1cccc(C(=O)OCC(=O)N2CCCC2=O)c1 | inactive
103 | Cc1cc(=O)[nH]c(SCC(=O)N2c3ccccc3CC2C)n1 (centres undefined) | inactive
104 | CCOC(=O)c1[nH]c2ccccc2c1N=C(C)N(CC)CC | inactive
